# According to PubChem BioAssay:
# Several values for one entry are separate records, joined by “and”; a condition that tells them apart may be missing. Identical values can stand only once. Results filed as inconclusive are left out. Activity calls are given as the source filed them.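 How the source made its calls, unless noted: active means normalized viability below 100% at a tested concentration; inactive means the rest.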
# How the values were obtained:
# [1] = growth inhibition of DIPG glioma cells, dose response, cell-based, SU-DIPG-XVII, MIPE5.0, CellTiter-Glo, qHTS (AID 1347060; cut-off not given, nearly all actives have AC50 up to about 26 µM;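 on AC50: cells exposed to compound for 48 hours before viability readout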); details: SU-DIPG-XVII viability, CellTiter-Glo ATP luminescence
# [2] = growth inhibition of DIPG glioma cells, dose response, cell-based, SU-DIPG-IV, MIPE4.0, CellTiter-Glo, qHTS (AID 1347063; cut-off not given, nearly all actives have AC50 up to about 30 µM;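 further: compound exposure lasted 48 hours before the viability readout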); details: SU-DIPG-IV viability, CellTiter-Glo ATP luminescence
# [3] = growth inhibition of DIPG glioma cells, dose response, cell-based, SU-DIPG-XIII, MIPE5.0, CellTiter-Glo, qHTS (AID 1347064; cut-off not given, nearly all actives have AC50 up to about 23 µM;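 on AC50: cells exposed to compound for 48 hours before the viability read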); details: SU-DIPG-XIII viability, CellTiter-Glo ATP luminescence
# [4] = viability loss in pontine glioma line – cell-based, SU-DIPG-XXV, MIPE5.0, CellTiter-Glo, qHTS, dose response (AID 1347065; cut-off not given, nearly all actives have AC50 up to about 26 µM;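 further: cells exposed to compound for 48 hours before ATP readout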); details: CellTiter-Glo ATP luminescence
# [5] = SU-DIPG-VI glioma cell viability, MIPE4.0 library, CellTiter-Glo luminescence, qHTS (AID 1347066; cut-off not given, nearly all actives have AC50 up to about 30 µM;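 further: cells exposed to compound for 48 hours before readout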); details: CellTiter-Glo ATP luminescence
# [6] = JHH-DIPG-1 glioma cell viability, MIPE5.0 library, CellTiter-Glo luminescence, qHTS (AID 1347067; cut-off not given, nearly all actives have AC50 up to about 26 µM;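 further: cells exposed to compound for 48 hours before readout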); details: JHH-DIPG-1 glioma viability, CellTiter-Glo ATP luminescence
# [7] = SU-DIPG-XXV glioma cell viability, MIPE5.0 library, qHTS (AID 1347068; cut-off not given, nearly all actives have IC50 up to about 30 µM;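 on IC50: cells exposed to compound for 48 hours before viability readout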)
# [8] = sensitizers of A549 cells to miR-34 induction, primary screen, imaging, A549 dox-inducible miR-34, nuclei and caspase counts (AID 1347080;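 active means compounds whose cell count with miR-34 switched on is under 0.7 times the count with it off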); details: A549 miR-34 inducible, Hoechst nuclei count, 48 h
# [9] = survival rescue of mitochondrial mutant cells in low glucose, primary screen, MELAS cybrids, Rieske KO mouse fibroblasts, CellTiter-Glo (AID 1508586;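 active means mean z-score across replicates of 1.96 or higher in either the MELAS or the Rieske mutant cell line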;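 further: z relative to plate mean and SD of compound and empty wells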)
# [10] = ovarian cancer cell viability with rucaparib, profiling panel, oncology-focused library, rucaparib conditional (AID 1508598); details: patient-derived ovarian cancer cells, CellTiter-Glo viability, 144 h, stronger effect = lower value
# [11] = modifiers of HSF1 nuclear foci, imaging, Selleck Cancer Library (AID 1347162; in the data active means plate-normalised HSF1 focus index below about 0.46); details: human cells, at 10 µM; SSMD: measured here: HSF1 foci SSMD mean; cell count: measured here: cell number; plate-normalised HSF1 focus index: stronger effect = lower value
# [12] = stronger effect = lower value, cell number ratio, induced over uninduced
# [13] = measured here: relative caspase fold change +Dox/-Dox
# [14] = measured here: total cells with miR-34 induction, stronger effect = lower value
# [15] = measured here: total cells without miR-34 induction
# [16] = MELAS cybrid survival, CellTiter-Glo 48 h, stronger effect = higher value
# [17] = Rieske KO mouse fibroblast survival, CellTiter-Glo 72 h
# [18] = at 0.000305 µM, OCI-C5x cells, with rucaparib 10 µM, 100% = cells with rucaparib alone
# [19] = at 0.000305 µM, OCI-C5x cells, without rucaparib
# [20] = at 0.000305 µM, OCI-P5x cells, with rucaparib 20 µM, 100% = cells with rucaparib alone
# [21] = at 0.000305 µM, OCI-P5x cells, without rucaparib
# [22] = at 0.00122 µM, OCI-C5x cells, with rucaparib 10 µM, 100% = cells with rucaparib alone
# [23] = at 0.00122 µM, OCI-C5x cells, without rucaparib
# [24] = at 0.00122 µM, OCI-P5x cells, with rucaparib 20 µM, 100% = cells with rucaparib alone
# [25] = at 0.00122 µM, OCI-P5x cells, without rucaparib
# [26] = at 0.00488 µM, OCI-C5x cells, with rucaparib 10 µM, 100% = cells with rucaparib alone
# [27] = at 0.00488 µM, OCI-C5x cells, without rucaparib
# [28] = at 0.00488 µM, OCI-P5x cells, with rucaparib 20 µM, 100% = cells with rucaparib alone
# [29] = at 0.00488 µM, OCI-P5x cells, without rucaparib
# [30] = at 0.0195 µM, OCI-C5x cells, with rucaparib 10 µM, 100% = cells with rucaparib alone
# [31] = at 0.0195 µM, OCI-C5x cells, without rucaparib
# [32] = at 0.0195 µM, OCI-P5x cells, with rucaparib 20 µM, 100% = cells with rucaparib alone
# [33] = at 0.0195 µM, OCI-P5x cells, without rucaparib
# [34] = at 0.0781 µM, OCI-C5x cells, with rucaparib 10 µM, 100% = cells with rucaparib alone
# [35] = at 0.0781 µM, OCI-C5x cells, without rucaparib
# [36] = at 0.0781 µM, OCI-P5x cells, with rucaparib 20 µM, 100% = cells with rucaparib alone
# [37] = at 0.0781 µM, OCI-P5x cells, without rucaparib
# [38] = at 0.313 µM, OCI-C5x cells, with rucaparib 10 µM, 100% = cells with rucaparib alone
# [39] = at 0.313 µM, OCI-C5x cells, without rucaparib
# [40] = at 0.313 µM, OCI-P5x cells, with rucaparib 20 µM, 100% = cells with rucaparib alone
# [41] = at 0.313 µM, OCI-P5x cells, without rucaparib
# [42] = at 1.25 µM, OCI-C5x cells, with rucaparib 10 µM, 100% = cells with rucaparib alone
# [43] = at 1.25 µM, OCI-C5x cells, without rucaparib
# [44] = at 1.25 µM, OCI-P5x cells, with rucaparib 20 µM, 100% = cells with rucaparib alone
# [45] = at 1.25 µM, OCI-P5x cells, without rucaparib
# [46] = at 5 µM, OCI-C5x cells, with rucaparib 10 µM, 100% = cells with rucaparib alone
# [47] = at 5 µM, OCI-C5x cells, without rucaparib
# [48] = at 5 µM, OCI-P5x cells, with rucaparib 20 µM, 100% = cells with rucaparib alone
# [49] = at 5 µM, OCI-P5x cells, without rucaparib
compound,measurement,setting,value
N#Cc1c(NC(=O)c2cccc3ccccc23)sc2c1CCCC2,AC50,[1],372 nM (active)
same,AC50,[2],418 nM (active)
same,AC50,[3],1320 nM (active)
same,AC50,[4],833 nM (active)
same,outcome,[5],inactive
same,AC50,[6],263 nM (active)
same,IC50,[7],235 nM (active)
same,fold change,[8]; [12],1.02 (inactive)
same,fold change,[8]; [13],0.427
same,cell count,[8]; [14],1320
same,cell count,[8]; [15],1290
same,z-score,[9]; [16],-0.44 (inactive) and 1.09 (inactive)
same,z-score,[9]; [17],0.237 and -1.54
same,viability,[10]; [18],117% (inactive)
same,viability,[10]; [19],105% (inactive)
same,viability,[10]; [20],96% (active)
same,viability,[10]; [21],102% (inactive)
same,viability,[10]; [22],129% (inactive)
same,viability,[10]; [23],120% (inactive)
same,viability,[10]; [24],95.3% (active)
same,viability,[10]; [25],109% (inactive)
same,viability,[10]; [26],113% (inactive)
same,viability,[10]; [27],109% (inactive)
same,viability,[10]; [28],102% (inactive)
same,viability,[10]; [29],97.3% (active)
same,viability,[10]; [30],108% (inactive)
same,viability,[10]; [31],116% (inactive)
same,viability,[10]; [32],98.6% (active)
same,viability,[10]; [33],103% (inactive)
same,viability,[10]; [34],118% (inactive)
same,viability,[10]; [35],109% (inactive)
same,viability,[10]; [36],97.5% (active)
same,viability,[10]; [37],102% (inactive)
same,viability,[10]; [38],119% (inactive)
same,viability,[10]; [39],110% (inactive)
same,viability,[10]; [40],105% (inactive)
same,viability,[10]; [41],100% (inactive)
same,viability,[10]; [42],72.9% (active)
same,viability,[10]; [43],106% (inactive)
same,viability,[10]; [44],65.1% (active)
same,viability,[10]; [45],34.2% (active)
same,viability,[10]; [46],49.6% (active)
same,viability,[10]; [47],64.5% (active)
same,viability,[10]; [48],58.3% (active)
same,viability,[10]; [49],18.2% (active)
COc1ccc2c(c1)CC[C@@H]1[C@@H]2CC[C@]2(C)[C@@H](NCCCCCCN3C(=O)C=CC3=O)CC[C@@H]12,outcome,[1],inactive
same,outcome,[2],inactive
same,outcome,[3],inactive
same,outcome,[4],inactive
same,outcome,[5],inactive
same,outcome,[6],inactive
same,outcome,[7],inactive
same,fold change,[8]; [12],0.933 (inactive) and 0.926 (inactive)
same,fold change,[8]; [13],1.05 and 1.65
same,cell count,[8]; [14],5880 and 5430
same,cell count,[8]; [15],6300 and 5860
CN1N=C(N)c2cn([C@@H]3O[C@H](COP(=O)(O)O)[C@@H](O)[C@H]3O)c3ncnc1c23,AC50,[1],417 nM (active)
same,AC50,[2],372 nM (active)
same,AC50,[3],1660 nM (active)
same,AC50,[4],105 nM (active)
same,AC50,[5],132 nM (active)
CC(C)c1cc(C(C)C)c(CC(=O)NS(=O)(=O)Oc2c(C(C)C)cccc2C(C)C)c(C(C)C)c1,AC50,[1],10500 nM (active)
same,AC50,[2],20900 nM (active)
same,AC50,[3],13200 nM (active)
same,AC50,[4],9340 nM (active)
same,AC50,[5],10500 nM (active)
same,AC50,[6],11800 nM (active)
same,IC50,[7],8330 nM (active)
same,fold change,[8]; [12],0.956 (inactive)
same,fold change,[8]; [13],0.65
same,cell count,[8]; [14],5000
same,cell count,[8]; [15],5220
same,z-score,[9]; [16],-0.406 (inactive)
same,z-score,[9]; [17],0.969
Cc1ncc(-c2ccnc(Nc3ccc(S(C)(=O)=O)cc3)n2)n1C(C)C,AC50,[1],5250 nM (active)
same,AC50,[2],2350 nM (active)
same,AC50,[3],3720 nM (active)
same,AC50,[4],4680 nM (active)
same,AC50,[6],4680 nM (active)
same,IC50,[7],2950 nM (active)
same,fold change,[8]; [12],0.998 (inactive)
same,fold change,[8]; [13],1.12
same,cell count,[8]; [14],1780
same,cell count,[8]; [15],1790
same,z-score,[9]; [16],1.7 (inactive)
same,z-score,[9]; [17],-2.84
Nc1nc(Nc2ccc(S(N)(=O)=O)cc2)nn1C(=O)c1c(F)cccc1F,AC50,[1],6610 nM (active)
same,AC50,[2],9350 nM (active)
same,AC50,[3],4680 nM (active)
same,AC50,[4],6610 nM (active)
same,outcome,[5],inactive
same,IC50,[7],10500 nM (active)
same,fold change,[8]; [12],0.887 (inactive)
same,fold change,[8]; [13],0.788
same,cell count,[8]; [14],1400
same,cell count,[8]; [15],1580
same,SSMD,[11],-0.763
same,cell count,[11],6780
same,plate-normalised HSF1 focus index,[11],0.961 (inactive)
same,z-score,[9]; [16],-0.135 (inactive)
same,z-score,[9]; [17],-1.32
same,viability,[10]; [18],95% (active)
same,viability,[10]; [19],99.5% (active)
same,viability,[10]; [20],89.3% (active)
same,viability,[10]; [21],84.9% (active)
same,viability,[10]; [22],96.6% (active)
same,viability,[10]; [23],96.5% (active)
same,viability,[10]; [24],91.5% (active)
same,viability,[10]; [25],86% (active)
same,viability,[10]; [26],93.6% (active)
same,viability,[10]; [27],93.3% (active)
same,viability,[10]; [28],94.7% (active)
same,viability,[10]; [29],94.4% (active)
same,viability,[10]; [30],94.9% (active)
same,viability,[10]; [31],98.4% (active)
same,viability,[10]; [32],92.3% (active)
same,viability,[10]; [33],94.6% (active)
same,viability,[10]; [34],91.7% (active)
same,viability,[10]; [35],90.6% (active)
same,viability,[10]; [36],87.9% (active)
same,viability,[10]; [37],84% (active)
same,viability,[10]; [38],93.3% (active)
same,viability,[10]; [39],86.1% (active)
same,viability,[10]; [40],90.8% (active)
same,viability,[10]; [41],87.7% (active)
same,viability,[10]; [42],82.9% (active)
same,viability,[10]; [43],83.9% (active)
same,viability,[10]; [44],87.4% (active)
same,viability,[10]; [45],69.8% (active)
same,viability,[10]; [46],13.2% (active)
same,viability,[10]; [47],11.5% (active)
same,viability,[10]; [48],19.1% (active)
same,viability,[10]; [49],13.1% (active)
CCN(CC)CCCCNc1ncc2c(n1)N(C)C(=O)N(c1c(Cl)c(OC)cc(OC)c1Cl)C2,AC50,[1],590 nM (active)
same,AC50,[2],18700 nM (active)
same,AC50,[3],263 nM (active)
same,AC50,[4],372 nM (active)
same,IC50,[7],7420 nM (active)
CC(C)C[C@@H](N)[C@H](O)C(=O)N[C@H](C(=O)N[C@H](C(=O)N[C@@H](CC(=O)O)C(=O)O)C(C)C)C(C)C,outcome,[1],inactive
same,outcome,[2],inactive
same,outcome,[3],inactive
same,outcome,[4],inactive
same,outcome,[5],inactive
same,outcome,[6],inactive
same,outcome,[7],inactive
CC[C@@]1([C@@H]2O[C@@H]([C@H]3O[C@@](O)(CO)[C@H](C)C[C@@H]3C)C[C@@H]2C)CC[C@H]([C@]2(C)CC[C@]3(C[C@H](O)[C@@H](C)[C@@H]([C@@H](C)[C@@H](OC)[C@H](C)C(=O)O)O3)O2)O1,AC50,[1],57.4 nM (active)
same,AC50,[2],144 nM (active)
same,AC50,[3],456 nM (active)
same,AC50,[4],456 nM (active)
same,AC50,[6],288 nM (active)
